The source of these data is PubChem BioAssay (NCI).

“And” between values parts separate entries of the source, which are not always exact repeats. Equal entries are not always repeated. About 83,000 compounds went through this panel and 20% of them were active in at least one assay; those are over-represented in the sample as a whole.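 Assay: single dose, 48 h. Readout: percent growth (0 = no net growth; negative = cell death). Active: <10.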 Unmarked numbers belong to inactive results. The source made the active and inactive calls.

This assay concerns MDA-MB-468 breast. Put plainly: NCI-60 one-dose screen, 48 h (100 = growth as untreated, 0 = no growth, -100 = all killed). Conditions: 10 µM unless noted.
As to `C=C1CC[C@H](C(C)C)[C@@H]2[C@H]1[C@H]1CC(=C)[C@@H](O)CC[C@@](C)(O)[C@@H]2O1`, the growth is 89%.

On to `N=C(N)c1ccc(-c2ccc(-c3cccs3)s2)cc1`, for which the growth was -80.6% (active). To `c1ccc(CN2C(c3ccccc3)=Nc3ccccc3C2c2c[nH]c3ccccc23)cc1` (stereo not given) belongs 12.4%. For `Cc1c2c(cc[n+]1Cc1ccc(F)cc1)c1ccc(OCc3cccc(F)c3)cc1n2Cc1cccc(F)c1` the value was -85.6% (active); for `N#Cc1c(-c2ccccc2)cc(-c2ccccc2)n(CCCC(=O)O)c1=O`, -27.1% (active); for `Nc1nc2c(nnn2Cc2ccc(Cl)c(Cl)c2)c(=O)[nH]1`, 103%. Regarding `CCN(CCCCCCCCCCN1CC(=O)N(CCCCCCCCCCN(CC)Cc2ccccc2OC)CC1=O)Cc1ccccc1OC`, the growth is -87.8% (active). For `CC(C)Sc1nc(-c2ccc(Br)cc2)c(C#N)c(N2CCCCC2)n1` the value was 93.9%; for `O=C1Nc2ccc(Br)cc2C12CC(c1ccccc1)=NN2` (stereo not given), 48.6%.

On to `O=C(COCc1c(-c2ccccc2)no[n+]1[O-])Nc1nc(-c2ccc(Cl)cc2)cs1`, for which the growth was 100%.

Turning to `C#CCSc1nnnn1-c1ccccc1`, the growth was 22.3%. To `CCN(CC)CCCC(C)Nc1cnc(C(=O)Nc2cc(C)cc3cccnc23)cn1` (stereo not given) belongs 9.36% (active). For `COC(=O)c1ccc2c(c1)n(Cc1ccc3ccccc3c1)c[n+]2Cc1ccc2ccccc2c1`, the growth is -19% (active).

As to `COc1ccc(Cc2cnc(NC(=O)c3ccc4c(c3)OCCO4)s2)cc1`, the growth is 19.1%. To `CO[C@]12C=C/C(=C(/C(=O)OCc3cccnc3)C(=O)CCCCCCCC[C@]3(OC)C=C/C(=C(/C(=O)OCc4cccnc4)C(=O)CCCCCCCC1)O3)O2` belongs -50.5% (active); to `O=C(NCOC(O)C(Cl)(Cl)Cl)NCOC(O)C(Cl)(Cl)Cl` (stereo not given), 106%; to `C#CCn1cccc1CNc1ccc(OC)cc1`, -76.9% (active). To `COc1ccc(/C=C2\COc3ccc(-c4ccccc4)cc3C2=O)c(OC)c1` belongs 57%. To `COc1ccc2[nH]cc(-c3noc(C(=O)c4cn(C)c5ccc(F)cc45)n3)c2c1` belongs 102%. For the compound `Nc1ncnc2c1N=C(c1ccc(Br)cc1)CC(c1cccc(Nc3ccnc4cc(C(F)(F)F)ccc34)c1)N2` (stereo not given), the growth was 60.7%. For `C[C@H]1C(=O)C23CCC1C[C@@]21O[C@@H]2C(C)(C)C=CC(=O)C23COC1=O` the value was 102%. For `CC(C)(C)CC(C)(C)Nc1c(-c2c(O)c3ccccc3oc2=O)nc2c(Cl)cc(C(F)(F)F)cn12` the value was 92.2%; for `CC(C)N=c1cc2n(-c3ccc(Cl)cc3)c3ccccc3nc-2cc1Nc1ccc(Cl)cc1`, -45.1% (active) and -53.3% (active) and -42.4% (active); for `CCOC(=O)c1c(-c2cc(OC)c(OC)c(OC)c2)csc1N`, 50%. To `CCCCCCCC(C)NCCO` (stereo not given) belongs 104%. On to `CCC1(C2CCCC2)NC(=O)NC1=O` (stereo not given), for which the growth was 101%. In the case of `O=C(CN1C(=O)/C(=C/c2ccc(Cl)cc2)SC1=S)NCCCN1CCOCC1`, the growth was 94.3%.

Consider `OC(c1cc(C23CC4CC(CC(C4)C2)C3)nc2c(Cl)cc(Cl)cc12)C1CCCCN1` (stereo not given), for which the growth is -89.7% (active). To `CSc1ncc(C)c(Nc2ccc(Cl)cc2)n1` belongs 129%; to `O=C(Cn1nc(-c2cccc3ccccc23)ccc1=O)NCc1cccc(Cl)c1`, 12.8% [50 µM]; to `CC1c2ccccc2-c2ccccc2N1C` (stereo not given), 103%. `COC1=C(OC)C(=O)C=CC1=O`: the growth is 105%. To `COc1cc(NCc2cn(-c3ccc(C(=O)O)cc3)nc2-c2ccc(C(=O)O)cc2)cc(OC)c1OC` belongs 102%; to `COc1ccc(N(C)c2ncnc3occ(C)c23)cc1`, 30.2%.

On to `O=C(O)CCCN1C(=O)NC2(C1=O)c1ccccc1-c1ccccc12`, for which the growth was 98.2%. To `O=c1oc2ccc(-c3ccc(F)cc3F)cc2c(=O)n1-c1ccc(Br)cc1F` belongs 47.3%; to `CC(C)(C)c1ccc(O)c(Cc2cc(C(C)(C)C)ccc2O)c1`, 119%; to `Oc1ccccc1N=Cc1ccccc1`, 91%. For `O=C(Nc1ccccc1)c1cc(Cl)ccc1O` the value was 47.6%; for `COc1ccc(C(=O)/C=C/c2c(C(F)(F)F)nc3sccn23)cc1OC`, -21.1% (active).
